Records with an inconclusive call do not appear. A call without a number means that no potency is given here. The source made the active and inactive calls. Calls come from the whole dose curve; as a rule, active = well fitted curve in the direction sought with a large enough effect; inconclusive = small, poorly fitted or top-dose-only effect, or another doubt; inactive = no such curve, though single readings can be large; an effect the other way counts as inactive or inconclusive.

These results are taken from PubChem BioAssay (NCATS).

Test [1] concerns the target Aldehyde dehydrogenase, mitochondrial (Homo sapiens) (UniProt P05091). The test can be described thus: qHTS for Inhibitors of the Aldehyde Dehydrogenase Family (ALDH2) Primary screen (AID 2061308). Note: nearly all actives have a fitted effect of over 55% in size. Background: qHTS replaces the single test concentration by a dilution series.
The target of test [2] is Retinaldehyde dehydrogenase 3 (Homo sapiens) (UniProt P47895). Put plainly: qHTS for Inhibitors of the Aldehyde Dehydrogenase Family (ALDH1A3) Primary screen (AID 2061315).

Turning to `CC(=O)Nc1ccccc1NC(=O)c1cnn2c(C)cc(C)nc12`, the Potency result in test [1] and in test [2] was “inactive” each time.

For the compound `Cc1cc(-c2cnc(N)c3c(-c4ccc5scnc5c4)csc23)n(C)n1`, the Potency entry in test [1] and in test [2] was “inactive” in each case.

For `COc1ccc(S(=O)(=O)Nc2cnccc2C(=O)Nc2nc(-c3ccccc3)cs2)cc1`, the Potency entry in test [1] and in test [2] was “inactive” each time.

For the compound `O=c1c2ccccc2nc2sc(Nc3ccc(Br)cc3)nn12`, the Potency entry in test [1] and in test [2] was “inactive” throughout.

`COc1ccc(NS(=O)(=O)c2ccccc2)cc1NS(=O)(=O)c1ccccc1`: the Potency entry in test [1] and in test [2] was “inactive” each time.

Consider `Nc1ncc(S(=O)(=O)N2CCOCC2)s1`, for which the Potency entry in test [1] and in test [2] was “inactive” each time.

In the case of `COc1cccc(-c2nc3cc(NC(=O)c4ccc(C)c([N+](=O)[O-])c4)ccc3o2)c1`, the Potency entry in test [1] and in test [2] was “inactive” throughout.

With `O=C(NCCc1nc2ccccc2n1CCOc1ccc2cccnc2c1)C1CCCCC1`, the Potency entry in test [1] and in test [2] was “inactive” throughout.

As to `CC(C)(NC(=O)Nc1ccccc1Cl)C(=O)N1CCC(C(=O)O)CC1`, the Potency entry in test [1] and in test [2] was “inactive” each time.

Regarding `O=C1CCc2cc(S(=O)(=O)Nc3ccccc3F)ccc2N1`, the Potency result in test [1] and in test [2] was “inactive” in each case.

Take `CCCn1c(-c2ccc(F)cc2)nc2c(NCCN3CCSCC3)nc(C)nc21`: the Potency result in test [1] and in test [2] was “inactive” throughout.

As for `Cc1ccc(NS(=O)(=O)c2cc3c(cc2Cl)CCC(=O)N3)cc1C`, the Potency entry in test [1] and in test [2] was “inactive” each time.

For the compound `COC(=O)c1nc(Nc2cc(F)cc(F)c2)nc(NC2CCCC2)n1`, the Potency result in test [1] and in test [2] was “inactive” in each case.

Consider `CCC(=O)Nc1ccc(Cl)cc1C(=O)c1ccc[nH]1`, for which the Potency entry in test [1] and in test [2] was “inactive” in each case.

`CCOC(=O)c1nc(NCc2ccccc2)sc1C`: the Potency result in test [1] and in test [2] was “inactive” throughout.

Regarding `O=C(Nc1ccc(Cl)nc1)Nc1nnc(-c2ccncc2)s1`, the Potency result in test [1] and in test [2] was “inactive” throughout.

Regarding `Cc1cc2c(s1)c1cnn(Cc3cccc4cccnc34)c(=O)c1n2C`, the Potency result in test [1] and in test [2] was “inactive” in each case.

Regarding `O=C1c2ccccc2C(=O)N1Cc1ccncc1`, the Potency result in test [1] and in test [2] was “inactive” each time.

For `Cc1nnc(-c2cnn(C)c2N)n1CCCc1ccccn1`, the Potency entry in test [1] and in test [2] was “inactive” each time.

Regarding `Cc1csc(CNc2ncnc3ccc(-c4ccc5c(c4)OCO5)cc23)n1`, the Potency result in test [1] and in test [2] was “inactive” each time.

As to `COc1ccc(N2Cc3cccc(C(=O)O)c3C2=O)cc1OC`, the Potency result in test [1] and in test [2] was “inactive” throughout.

With `CCCn1c(C)nc2c(NCCCCN(CC)CC)nc(C)nc21`, the Potency entry in test [1] and in test [2] was “inactive” throughout.

`CCOC(=O)C1CCN(C(=O)C(C)(C)NC(=O)Nc2cccc(C(=O)OC)c2)CC1`: the Potency entry in test [1] and in test [2] was “inactive” throughout.

In the case of `Cc1cc2c(s1)c1cnn(Cc3cc(F)c(Cl)cc3Cl)c(=O)c1n2C`, the Potency entry in test [1] and in test [2] was “inactive” throughout.

As for `COc1cc(F)c(S(=O)(=O)N2CCN(S(=O)(=O)c3ccc(NC(C)=O)cc3)CC2)c(F)c1`, the Potency entry in test [1] and in test [2] was “inactive” in each case.

In the case of `CC(C)CCCCC(=O)N[C@@H](CO)C(=O)N[C@@H](CC(C)C)C(=O)[C@@]1(CO)CO1`, the Potency result in test [1] and in test [2] was “inactive” each time.

On to `Brc1cnc2nc(SCc3ccccc3)[nH]c2c1`, for which the Potency result in test [1] and in test [2] was “inactive” throughout.

Turning to `COc1cccc(C2=Nn3c(nnc3-c3ccc(OC)cc3OC)SC2)c1`, the Potency result in test [1] and in test [2] was “inactive” in each case.

Take `O=S(=O)(NCc1ccccc1)c1ccc(O)c2ncccc12`: the Potency entry in test [1] and in test [2] was “inactive” in each case.

Take `Cc1ccc(S(=O)(=O)Nc2cccc(C(=O)Nc3nc(-c4ccccc4)cs3)c2Cl)cc1`: the Potency entry in test [1] and in test [2] was “inactive” each time.

In the case of `Brc1cnc2nc(SCc3ccncc3)[nH]c2c1`, the Potency entry in test [1] and in test [2] was “inactive” in each case.

As to `Cc1cccc(C)c1OCc1cccc(C2Nc3ccccc3C(=O)N2Cc2ccco2)c1` (stereo not drawn), the Potency result in test [1] and in test [2] was “inactive” in each case.

For `CC1(C)CC(=O)C2=C(C1)NC(Nc1nc3ccccc3o1)=NC21CCCCC1`, the Potency entry in test [1] and in test [2] was “inactive” each time.

On to `Cc1cccc(-n2cnc3cc(C(=O)N4CCN(C)CC4)ccc32)c1`, for which the Potency entry in test [1] and in test [2] was “inactive” in each case.

Take `O=C1CCCC2=C1C(c1ncccc1C(F)(F)F)N=C(Nc1nc3ccccc3o1)N2` (stereo not drawn): the Potency entry in test [1] and in test [2] was “inactive” in each case.

Take `Cc1cc(NCc2ccc(NC(=O)Cc3ccc(Cl)c(Cl)c3)cc2)no1`: the Potency entry in test [1] and in test [2] was “inactive” throughout.

Turning to `Cc1cc(N[S+](=O)([O-])c2cc3c(cc2Cl)CCC(=O)N3)ccc1Br`, the Potency entry in test [1] and in test [2] was “inactive” each time.

For `CC(C)c1ccccc1-c1ncc(N(C)C)c(NCc2ccc(-c3cccnc3)cc2)n1`, the Potency entry in test [1] and in test [2] was “inactive” in each case.

Regarding `Cc1cc(C)nc(NC(=S)N2CCN(c3ccc4ncccc4c3[N+](=O)[O-])CC2)c1`, the Potency entry in test [1] and in test [2] was “inactive” in each case.

`O=C(Nc1ccc(-c2cn[nH]c2)cc1)Nc1nnc(-c2ccncc2)s1`: the Potency result in test [1] and in test [2] was “inactive” throughout.

As for `CCCn1c(C)nc2c(NCCCN(C)C)nc(C)nc21`, the Potency result in test [1] and in test [2] was “inactive” in each case.

With `N#Cc1nc(Nc2cccc3ccccc23)nc(NC2CCCC2)n1`, the Potency entry in test [1] and in test [2] was “inactive” each time.

Turning to `COc1ccc2[nH]c(=O)c3c(c2c1)OC(C)(C)C=C3`, the Potency result in test [1] and in test [2] was “inactive” throughout.

`CC(=O)Nc1cccc([S+](=O)([O-])N2CCCN([S+](=O)([O-])c3cccc(NC(C)=O)c3)CC2)c1`: the Potency result in test [1] and in test [2] was “inactive” in each case.
